Assay results reported in PubChem BioAssay.
Several values for one entry are separate records, joined by “and”; a condition that tells them apart may be missing. Identical values can stand only once. Activity calls are given as the source filed them.

experiment: E. coli DRC41 culture turbidity changes, primary screen, E. coli filamentation inducer project, strain DRC41, OD650, 48 h (AID 1152);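 note: E. coli MC1000 strain DRC41 lacking acrAB efflux pump and sulA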; settings: E. coli DRC41 (acrAB sulA), higher = more signal, called active from +8 up or from −8 down

Compound	z-score
C=CCN(Cc1ccccc1)C(=O)C1N(c2ccc(CCO)cc2)C(=O)C2C(C(=O)O)C3C=CC21O3 (configuration not stated)	0.458 (inactive) and 1.31 (inactive)
CCOC(=O)C[C@H]1[C@H](OC(=O)c2ccccc2-c2ccccc2)[C@@H](NC(=O)Cc2ccc(OC)cc2)c2cc(OCCCO)ccc2N1C(=O)c1ccc2ccccc2n1	2.19 (inactive) and 1.32 (inactive)
CC(C)CCN1CCc2nc(-c3ccccc3)c3c(c2C1)CO[C@@H](C)C3	0.842 (inactive)
CCOC(=O)[C@@H]1CC=C2CC1C(=O)N1CCC[C@@H]1[C@H]2O[Si](C)(C)C(C)(C)C (some centres not stated)	-1.02 (inactive) and -0.796 (inactive)
COC(=O)[C@@]1(Cc2ccc(OC)cc2)[C@H]2c3cc(C(=O)N(C)C)n(Cc4ccc(O)c(OC)c4)c3C[C@H]2CN1C(=O)c1ccccc1	-0.583 (inactive) and -1.09 (inactive)
CO[C@H]1COC(=O)CC=C[C@H](C)[C@H](OC)COC(=O)[C@@H](C)COC(=O)CC=C[C@@H]1C	0.462 (inactive) and 0.63 (inactive)
CCOC(=O)C[C@H]1[C@H](OC(=O)c2ccccc2-c2ccccc2)[C@@H](NC(=O)c2ccccc2)c2cc(OCCCO)ccc2N1C(=O)c1ccc2ccccc2n1	0.869 (inactive) and -0.664 (inactive)
C=CCN(CCCC)C(=O)C1N(c2c(Cl)cccc2CO)C(=O)C2C(C(=O)O)C3C=CC21O3 (configuration not stated)	-0.074 (inactive) and 2.24 (inactive)

experiment: small-molecule binders of probe aLefty1, primary screen, biochemical, small-molecule microarray, 635/667 nm fluorescence (AID 1153); settings: higher = more signal;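 note: score merges spot fluorescence with signal-to-noise ratio from the scanned slide images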

Compound	composite z-score
CC(CO)N1C(=O)[C@@H]2C3C(=O)OCCC=C[C@H]3OC23C=CCN(c2ccc(Cl)cc2)C(=O)[C@@H]13 (some centres not stated)	-0.142 and 0.422
CCOC(=O)NN=C1C[C@@H](O)[C@@H](O)[C@@H]2[C@@H]3C(=O)N(Cc4ccc5c(c4)OCO5)C(=O)[C@@H]3CC[C@@H]12	-0.14
C=CCN(C(=O)C(c1cccs1)N(C(=O)/C=C\C(=O)O)c1ccc(CCO)cc1)C(C)(C)C (configuration not stated)	-0.134 and 0.0355
C=CCN(C(=O)C(c1cccs1)N(C(=O)/C=C\C(=O)O)c1c(Cl)cccc1CO)C(C)(C)C (configuration not stated)	0.045 and 0.192
C=CCN(CCCCC)C(=O)C1N(c2c(Cl)cccc2CO)C(=O)C2C(C(=O)O)C3C=CC21O3 (configuration not stated)	-0.313 and 0.0547
C=CCN(CCCC)C(=O)C(c1cccs1)N(CCOCCO)C(=O)/C=C\C(=O)O (configuration not stated)	-0.275 and -0.127
CCCCCN1CC=CC23O[C@@H]4C=CCCOC(=O)C4[C@H]2C(=O)N(C(C)CO)[C@@H]3C1=O (some centres not stated)	-0.962 and 1.57
COC(=O)[C@H](C)NC(=O)CCC1CC(OC(=O)NCCc2ccc(F)cc2)CC2(CCCC(COC(=O)NCCCN3CCCC3=O)O2)O1 (some centres not stated)	-0.294
COC(=O)C1=C(C)N(Cc2ccccc2)C2=C(C(C)=O)C[C@@](O)(C(=O)OC)C(=O)N2[C@@H]1c1ccccc1	-0.147 and 0.0732
C=CCN(CCCCC)C(=O)C(c1cccs1)N(C(=O)/C=C\C(=O)O)c1c(Cl)cccc1CO (configuration not stated)	0.0005 and -1.11
CC(C)CON=C1C[C@@H](O)[C@@H](O)[C@@H]2[C@@H]3C(=O)N(c4cccc(Oc5ccccc5)c4)C(=O)[C@@H]3CC[C@H]12	-0.298
C=CCN(C(=O)C(c1cccs1)N(C(=O)/C=C\C(=O)O)C(C)(C)CO)c1ccc(OC)cc1 (configuration not stated)	-0.0722 and 0.121
CCCNC(=O)OC[C@H]1O[C@H](CCON=C(C)CCN2CCc3nc(-c4ccccc4)c(-c4ccccc4)cc3C2)C=C[C@@H]1Oc1ccc(OC)cc1	-0.0054
C=CC[C@@H](O)c1ccc(O)c(F)c1	-0.216 and -0.0449
C=CCN(Cc1ccccc1)C(=O)C(c1cccs1)N(C(=O)/C=C\C(=O)O)c1c(Cl)cccc1CO (configuration not stated)	-0.855 and -0.191
CC(C)[Si]1(C(C)C)OCc2cc(CCCc3cc4c(c(CCc5ccccc5)n3)[Si](C(C)C)(C(C)C)OC4)nc(CCc3ccccc3)c21	-0.147 and -0.192
COC(=O)[C@@]1(Cc2ccc(F)cc2)[C@H]2c3cc(C(=O)N4CCCC4)n(Cc4c(CO)[nH]cc(C)c4=O)c3C[C@H]2CN1C(=O)c1ccccc1	1.63 and 0.0811
C=CCN(C(=O)C1N(c2ccc(CCO)cc2)C(=O)C2C(C(=O)O)C3C=CC21O3)c1ccc(OC)cc1 (configuration not stated)	-0.147 and -0.216
C=CCN(C(=O)C1N(CCOCCO)C(=O)C2C(C(=O)O)C3C=CC21O3)C(C)(C)C (configuration not stated)	-0.161 and -0.695
CCOC(=O)c1ccc(NC(=O)O[C@H]2[C@H](OC(=O)Nc3ccccc3)[C@H](OC(=O)Nc3ccccc3)[C@@H](OC)O[C@@H]2CO)cc1	0.416 and 0.344

Compound	composite z-score
CC(C)=NOCc1ccc(-c2cn([C@@H]3COC[C@H]3O)nn2)cc1	-0.245
C[C@@H]1CC[C@H]2C(=O)O[C@H](CN=[N+]=[N-])CN2[C@H]1c1ccc(Br)cc1	0.0457 and -0.284
C=CCN1C(=O)[C@]2(O[C@H](CCn3cc(CCO)nn3)[C@@H]([Si](C)(C)c3ccc(OC)cc3)[C@@H]2C)c2cc(N3C(=O)c4cccc5cccc3c45)ccc21	-0.0536 and 0.188
CC(CO)N1C(=O)[C@@H]2C3C(=O)OCCC=C[C@H]3OC23C=CCN(Cc2ccccc2)C(=O)[C@@H]13 (some centres not stated)	-0.0162 and 0.132
C=CCN(C(=O)C1N(c2c(Cl)cccc2CO)C(=O)C2C(C(=O)O)C3C=CC21O3)C(C)(C)C (configuration not stated)	-0.945 and -0.0547
O=C1C[C@]2(c3ccc([N+](=O)[O-])cc3)C(=O)N(Cc3ccccc3)c3cc(CO)ccc3[C@H]2N1C1CCCCC1	-0.221 and -0.0626
C[C@@H](ON=C1[C@H]2CCn3c(=O)n(-c4ccccc4)c(=O)n3[C@H]2[C@H](O)[C@@H]2O[C@H]12)c1cn([C@H](CO)Cc2ccccc2)nn1	-0.049
C=CCN(CCCC)C(=O)C1N(C(C)(C)CO)C(=O)C2C(C(=O)O)C3C=CC21O3 (configuration not stated)	-0.255 and -0.488
COC(=O)[C@@]1(Cc2ccccc2)[C@H]2c3cc(C(=O)N(C)C)n(C[C@H](O)CO)c3C[C@H]2CN1C(=O)c1ccccc1	0.0903 and 0.415
C[C@@H]1CN2[C@@H](CC[C@@H](C)[C@@H]2c2ccc(Br)cc2)C(=O)O1	0.0367 and -0.275
COC(=O)C1=C(C)N(Cc2ccccc2)[C@]23O[C@](C(=O)OC)(C(=O)N2[C@@H]1c1ccccc1)[C@@H](C(=O)OC)[C@H]3C(=O)OC	-0.282 and -0.0011
C=CCN(Cc1ccccc1)C(=O)C1N(c2ccc(CCO)cc2)C(=O)C2C(C(=O)O)C3C=CC21O3 (configuration not stated)	-0.289 and -0.27
CCOC(=O)C[C@H]1[C@H](OC(=O)c2ccccc2-c2ccccc2)[C@@H](NC(=O)Cc2ccc(OC)cc2)c2cc(OCCCO)ccc2N1C(=O)c1ccc2ccccc2n1	-0.012 and -0.0186
CC(C)CCN1CCc2nc(-c3ccccc3)c3c(c2C1)CO[C@@H](C)C3	0.173
CCOC(=O)[C@@H]1CC=C2CC1C(=O)N1CCC[C@@H]1[C@H]2O[Si](C)(C)C(C)(C)C (some centres not stated)	-0.199 and -0.417
COC(=O)[C@@]1(Cc2ccc(OC)cc2)[C@H]2c3cc(C(=O)N(C)C)n(Cc4ccc(O)c(OC)c4)c3C[C@H]2CN1C(=O)c1ccccc1	0.0913 and 0.661
CO[C@H]1COC(=O)CC=C[C@H](C)[C@H](OC)COC(=O)[C@@H](C)COC(=O)CC=C[C@@H]1C	-0.294 and -0.193
CCOC(=O)C[C@H]1[C@H](OC(=O)c2ccccc2-c2ccccc2)[C@@H](NC(=O)c2ccccc2)c2cc(OCCCO)ccc2N1C(=O)c1ccc2ccccc2n1	0.126 and 0.341
C=CCN(CCCC)C(=O)C1N(c2c(Cl)cccc2CO)C(=O)C2C(C(=O)O)C3C=CC21O3 (configuration not stated)	-0.0544 and 0.452
